Experimental data taken from PubChem BioAssay.
Several values for one entry are separate records, joined by “and”; a condition that tells them apart may be missing. Equal values may be shown once. Activity calls are given as the source filed them.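 The calls were made as follows, unless noted: active = inhibition at or above 50% relative to wild type and mutant plate controls; inactive = inhibition below 50%.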

Columns and labels:
[1] = reduction of polyQ htt aggregates in cells – imaging, exon1htt(103Q)mCFP cells, high-content imaging, primary screen (AID 483;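 active = visual image review flags a hit and inhibition of aggregation exceeds 20%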;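 also: compound exposure lasted 3 days before fixation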;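 as to nuclei count: percent of the per-plate median nuclei count of sample wells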); conditions: exon1htt(103Q)mCFP cell line, aggregate imaging, at 2 µM; inhibition of aggregation: stronger effect = higher value; nuclei count: measured here: cell count, toxicity
[2] = endothelial E-selectin expression blockers – imaging, HUVEC, immunofluorescence, MLSMR starter and 10KST1 sets, primary screen (AID 487;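 active = visually confirmed hit in the image check and inhibition above 20%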;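 as to inhibition: signal is fraction of cell area covered by stained E-selectin grains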;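 as to nuclei count: 100% = median nuclei count of all wells on the same plate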); conditions: HUVEC TNFalpha-induced E-selectin immunofluorescence imaging, at 2 µM; inhibition: stronger effect = higher value; nuclei count: measured here: cell number, toxicity
[3] = Primary imaging screen for DUSP6 inhibitors that restore phospho-Erk in transfected HeLa cells, chemical complementation (AID 609;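 active = compounds giving at least 50% inhibition in the cell-based MKP-3 phosphatase rescue imaging test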;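 as to inhibition: phospho-Erk level distribution per well compared with pooled transfected vehicle control wells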); conditions: HeLa MKP-3 transfected, phospho-Erk imaging KS statistic, at 10 µM
[4] = molecular target: Dual specificity protein phosphatase 6 (Homo sapiens) (UniProt Q16828); assay: as above; conditions: HeLa MKP-3 transfected, phospho-Erk imaging KS statistic, at 10 µM, stronger effect = higher value
Sequence of Dual specificity protein phosphatase 6 (Homo sapiens) (Q16828 whole entry, looked up): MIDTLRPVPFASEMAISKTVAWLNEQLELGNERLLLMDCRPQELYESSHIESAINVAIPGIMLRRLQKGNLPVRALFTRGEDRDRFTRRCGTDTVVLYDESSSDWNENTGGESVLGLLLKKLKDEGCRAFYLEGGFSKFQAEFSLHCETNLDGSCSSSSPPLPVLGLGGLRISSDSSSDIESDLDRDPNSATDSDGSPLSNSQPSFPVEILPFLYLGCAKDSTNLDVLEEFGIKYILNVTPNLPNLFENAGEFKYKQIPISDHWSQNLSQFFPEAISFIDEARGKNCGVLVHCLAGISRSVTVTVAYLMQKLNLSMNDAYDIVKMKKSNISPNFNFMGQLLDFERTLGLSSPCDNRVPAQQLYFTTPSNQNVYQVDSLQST

[5] = molecular target: Voltage-gated potassium channel subunit beta-2 (Rattus norvegicus) (UniProt P62483); assay: inhibitors of rat Kvbeta2 reductase activity – biochemical, NADPH fluorescence, primary screen (AID 622;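 active = fluorescence slope higher than the sample average by over 3 SD, cut at about -0.22 in these data, passing the limit was not always enough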;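 also: slope of raw intensity against log time taken from 70 to 1610 s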); conditions: recombinant KvBeta, 4-cyanobenzaldehyde reduction, at 10 µM, stronger effect = higher value
Sequence of Voltage-gated potassium channel subunit beta-2 (Rattus norvegicus) (P62483 whole entry, looked up): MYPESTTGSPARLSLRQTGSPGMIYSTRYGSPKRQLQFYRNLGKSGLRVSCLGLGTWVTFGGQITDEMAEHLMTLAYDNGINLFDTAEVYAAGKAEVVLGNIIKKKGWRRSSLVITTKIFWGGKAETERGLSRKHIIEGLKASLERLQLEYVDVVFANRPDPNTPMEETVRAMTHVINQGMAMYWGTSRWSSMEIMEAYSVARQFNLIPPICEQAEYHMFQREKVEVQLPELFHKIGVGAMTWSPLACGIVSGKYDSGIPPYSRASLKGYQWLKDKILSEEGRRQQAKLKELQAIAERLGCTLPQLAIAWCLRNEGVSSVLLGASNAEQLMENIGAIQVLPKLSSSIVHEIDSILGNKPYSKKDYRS

[6] = molecular target: Voltage-gated potassium channel subunit beta-2 (Rattus norvegicus) (UniProt P62483); assay: enhancers of rat Kvbeta2 NADPH turnover – biochemical, NADPH fluorescence, primary screen (AID 623;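 active = NADPH fluorescence slope more negative than the mean of all samples by about 3 SD, 99.7% confidence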;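 also: fluorescence intensity change per second fitted from 20 to 320 s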); conditions: Recombinant KvBeta, NADPH fluorescence decrease slope, 10 min; at 10 µM; stronger effect = lower value
[7] = molecular target: Alpha-2C adrenergic receptor (Homo sapiens) (UniProt P18825); assay: compounds altering alpha2C-coupled GIRK flux – cell-based, HEK293 alpha2C/GIRK1/2, thallium flux, primary screen (AID 624;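 active = fluorescence slope after compound addition differing from the mean of all screened samples at 99.7% confidence, in either direction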;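 also: slope of fluorescence ratio to pre-addition baseline per second over 15 to 24 s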); conditions: thallium flux BTC fluorescence, at 10 µM, actives lie on both sides
Sequence of Alpha-2C adrenergic receptor (Homo sapiens) (P18825 whole entry, looked up): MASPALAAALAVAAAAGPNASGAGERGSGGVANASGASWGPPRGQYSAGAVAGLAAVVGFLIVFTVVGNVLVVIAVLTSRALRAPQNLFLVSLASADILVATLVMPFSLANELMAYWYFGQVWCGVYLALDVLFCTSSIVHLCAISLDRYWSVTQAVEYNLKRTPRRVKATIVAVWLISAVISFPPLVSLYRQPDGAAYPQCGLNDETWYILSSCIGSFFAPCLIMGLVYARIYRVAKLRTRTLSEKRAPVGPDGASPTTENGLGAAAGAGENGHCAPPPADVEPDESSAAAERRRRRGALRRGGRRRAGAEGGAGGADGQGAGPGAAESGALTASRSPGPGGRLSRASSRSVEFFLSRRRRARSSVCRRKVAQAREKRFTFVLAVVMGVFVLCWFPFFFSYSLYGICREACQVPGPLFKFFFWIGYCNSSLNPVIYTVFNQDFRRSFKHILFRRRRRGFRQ

[8] = inhibitors of larval lipid processing in zebrafish, primary screen, whole organism, PED6 fluorescence, gall bladder and intestine (AID 686;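 active = a full or partial loss of lipid-probe fluorescence in the fish gall bladder, intestine or both, judged by eye; inactive = no fluorescence loss, or compound toxic to the fish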;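 also: larvae 5 to 7 days old with five fish per well; signal comes from phospholipase A2 cleavage of quenched PED6 carried via bile; overnight exposure to compound and PED6 before scoring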); conditions: Zebrafish larvae PED6 lipid processing, fluorescence scoring
[9] = loss of swimming-algae plug formation – whole organism, Chlamydomonas reinhardtii, WT vs cilia-less mutant, absorbance, 96-well, primary screen (AID 463189); conditions: Chlamydomonas reinhardtii gravitaxis, OD600 absorbance, 2 days; at 10 µM; stronger effect = higher value;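 also: 0% = wild type cc124 cells in DMSO and 100% = ciliumless bld1 mutant cells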
[10] = blockers of RIG-like receptor reporter activation – cell-based, Sendai virus stimulus, luciferase, 10K MLSCN set, TLR/RLR signaling modifier project, primary screen (AID 602276;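 active = inhibition at or above 50% at 10 µM; inactive = inhibition below 50%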;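 also: firefly luciferase from ISG56 promoter only with Renilla not read in this screen; 0% = Sendai virus plus DMSO and 100% = medium plus DMSO without virus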); conditions: HEK293 RL24 IRF3 luciferase reporter, at 10 µM, stronger effect = higher value
[11] = TLR3 IRF3 reporter activation blockers – cell-based, poly I:C stimulus, luciferase, 10K MLSCN set, primary screen (AID 602277;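 active = inhibition of the reporter signal at or above 50%; inactive = inhibition below 50%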); conditions: HEK293-TLR3 RL24 IRF3 luciferase reporter, at 10 µM, stronger effect = higher value
[12] = molecular target: Muscarinic acetylcholine receptor M4 (Homo sapiens) (UniProt P08173); assay: M4-linked GIRK flux change, two-sided – cell-based, HEK293 M4/GIRK, thallium flux, BTC-AM, M4 allosteric agonist project, primary screen (AID 625;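 active = fluorescence slope after compound addition differing from the mean of all tested samples at 99.7% confidence, mostly higher but some lower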;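 also: thallium influx through GIRK channels coupled to M4 in HEK293 cells with BTC-AM dye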); conditions: at 10 µM, actives lie on both sides
Sequence of Muscarinic acetylcholine receptor M4 (Homo sapiens) (P08173 whole entry, looked up): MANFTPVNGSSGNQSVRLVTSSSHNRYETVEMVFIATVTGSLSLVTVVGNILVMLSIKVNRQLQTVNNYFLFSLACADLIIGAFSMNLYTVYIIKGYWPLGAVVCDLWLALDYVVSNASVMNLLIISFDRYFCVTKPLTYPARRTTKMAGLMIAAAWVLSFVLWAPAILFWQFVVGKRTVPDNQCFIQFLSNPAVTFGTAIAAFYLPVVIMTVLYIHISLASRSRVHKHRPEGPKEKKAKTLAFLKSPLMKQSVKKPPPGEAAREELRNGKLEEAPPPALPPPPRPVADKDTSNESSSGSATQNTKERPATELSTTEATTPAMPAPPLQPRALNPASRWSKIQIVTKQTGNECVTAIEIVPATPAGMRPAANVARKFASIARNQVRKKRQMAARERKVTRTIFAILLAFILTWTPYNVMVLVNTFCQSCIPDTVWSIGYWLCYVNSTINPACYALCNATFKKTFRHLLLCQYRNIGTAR

[13] = measured here: cell density z-score
[14] = measured here: nuclear c-Myc green intensity z-score
[15] = measured here: nuclear pErk red intensity z-score, stronger effect = higher value

Compound | inhibition of aggregation [1] | nuclei count [1] | inhibition [2] | nuclei count [2] | z-score [3, 13] | z-score [3, 14] | z-score [3, 15] | inhibition [4] | fluorescence slope [5] | NADPH fluorescence slope [6] | slope [7] | outcome [8] | inhibition [9] | inhibition [10] | inhibition [11] | fluorescence slope [12]
C[C@]12CCC(=O)C=C1CC[C@@H]1[C@@H]2CC[C@]2(C)C(=O)CC[C@@H]12 | 16.3% (inactive) | 88.1% | -105% (inactive) | 117% | -1.04 | -1.5 | 2.67 | 11.3% (inactive) | -0.41 (inactive) | 2.5e-05 (inactive) | 0.00365 (inactive) | inactive | 3.25% (inactive) and 26.7% (inactive) | 5% (inactive) | 31.7% (inactive) | –
C=CCN1CCC23c4c5ccc(O)c4O[C@H]2C(=O)CC[C@@]3(O)C1C5 (stereo partly drawn) | – | – | – | – | – | – | – | – | – | – | – | – | 4.89% (inactive) | – | – | –
O=P(c1ccccc1)(c1ccccc1)N1CCCCC1 | – | – | -13.6% (inactive) | 99.1% | -0.682 | -0.604 | -1.11 | 18.9% (inactive) | -0.396 (inactive) | 1.4e-05 (inactive) | – | inactive | -7.33% (inactive) | – | – | 0.00417 (inactive)
O=C(COc1ccc2ccccc2c1)N1CCN(C2CCN(Cc3ccccc3)CC2)CC1 | 2.5% (inactive) | 75.6% | -123% (inactive) | 138% | 0.592 | -1.17 | 0.865 | 1.04% (inactive) | -0.309 (inactive) | 1.5e-05 (inactive) | 0.00353 (inactive) | inactive | 64.5% (active) | 8.43% (inactive) | -13.3% (inactive) | –
CN1CCc2cccc(Cl)c2CC1 | – | – | – | – | – | – | – | – | – | – | – | – | 9.04% (inactive) | – | – | –
c1ccc2c(c1)OCC(C1=NCCN1)O2 (stereo not drawn) | 2.2% (inactive) | 109% | -66.1% (inactive) | 128% | 0.816 | -0.0814 | 0.589 | 27.9% (inactive) | 0.111 (active) | -0.000173 (inactive) | 0.0054 (inactive) | inactive | -4.66% (inactive) and 22.4% (inactive) | -8.86% (inactive) | 10.1% (inactive) | –
